In ChEMBL document CHEMBL3988442, “University of Dundee, Small-Polar-MMV Screening Library” (2021) one finds Percent Effect data, which are given here for eight compounds.

For some of these results: Potency and affinity values are given separately.

Holding throughout (parameters): scale not given: direction of the effect not stated beside the values
Assay [1] addresses Protein translocase subunit SecA (Escherichia coli (strain K12)) (UniProt P10408). Description: Assay to Identify E. coli SecA ATPase Inhibitors. The note with it: 30 µM. It is filed as functional.
The target of assay [2] is T1, Ubiquitin-activating enzyme e1, putative (Leishmania donovani (strain BPK282A1)) (UniProt E9BSI1).
T1 sequence (whole entry): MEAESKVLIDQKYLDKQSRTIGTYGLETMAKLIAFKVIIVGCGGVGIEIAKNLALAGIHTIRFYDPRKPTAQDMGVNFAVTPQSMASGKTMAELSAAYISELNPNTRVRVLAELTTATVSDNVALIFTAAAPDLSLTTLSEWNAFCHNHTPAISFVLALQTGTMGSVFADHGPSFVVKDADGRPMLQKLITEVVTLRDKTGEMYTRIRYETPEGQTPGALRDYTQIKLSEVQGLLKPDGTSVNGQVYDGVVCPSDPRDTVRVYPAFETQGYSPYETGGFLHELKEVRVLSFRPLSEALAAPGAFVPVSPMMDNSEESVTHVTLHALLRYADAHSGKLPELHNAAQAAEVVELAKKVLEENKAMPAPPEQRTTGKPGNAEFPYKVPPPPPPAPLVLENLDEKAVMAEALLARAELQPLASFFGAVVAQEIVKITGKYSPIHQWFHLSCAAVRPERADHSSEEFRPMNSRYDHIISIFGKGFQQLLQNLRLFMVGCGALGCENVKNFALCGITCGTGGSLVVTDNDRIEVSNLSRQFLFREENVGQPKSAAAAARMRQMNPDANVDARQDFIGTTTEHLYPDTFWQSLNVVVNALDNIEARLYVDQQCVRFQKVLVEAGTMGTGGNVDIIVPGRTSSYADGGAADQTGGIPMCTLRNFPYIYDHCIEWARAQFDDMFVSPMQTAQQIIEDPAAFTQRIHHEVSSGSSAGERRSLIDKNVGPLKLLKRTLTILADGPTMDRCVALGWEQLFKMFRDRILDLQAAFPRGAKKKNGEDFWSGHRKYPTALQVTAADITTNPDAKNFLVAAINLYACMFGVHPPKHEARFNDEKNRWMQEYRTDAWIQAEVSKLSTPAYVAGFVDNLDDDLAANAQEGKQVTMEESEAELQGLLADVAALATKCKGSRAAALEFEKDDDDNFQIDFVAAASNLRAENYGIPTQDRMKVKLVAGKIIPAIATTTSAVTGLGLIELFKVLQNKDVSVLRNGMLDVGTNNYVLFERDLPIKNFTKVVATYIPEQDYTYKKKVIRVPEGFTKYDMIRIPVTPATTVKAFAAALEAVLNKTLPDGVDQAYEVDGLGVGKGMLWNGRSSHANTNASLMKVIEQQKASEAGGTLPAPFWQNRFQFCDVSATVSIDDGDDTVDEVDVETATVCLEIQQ
Description: Leishmania donovani Ubiquitin Activating Enzyme (LdE1). The note with it: 30 µM. In kind it is functional.

Assay [3] deals with AMP-activated protein kinase, AMPK (Homo sapiens) (UniProt P54646+O43741+P54619+Q9UGJ0+Q9Y478+Q13131+Q9UGI9). Description: AMP-dependent Kinase enzyme assay. An in vitro enzyme assay that detects ADP turnover that is directly proportional to AMPK activity. This uses naive AMPK that is activated during the assay with MK-8722. It is filed as functional. As to conditions: 30 µM.

For assay [4], the target named is Sialic acid-binding Ig-like lectin 9 (Homo sapiens) (UniProt Q9Y336). Description: Hs-Siglec9 ALPHAscreen SOP 20170721. As to conditions: 10 µM.
Sequence of Sialic acid-binding Ig-like lectin 9 (Homo sapiens) (Q9Y336 whole entry): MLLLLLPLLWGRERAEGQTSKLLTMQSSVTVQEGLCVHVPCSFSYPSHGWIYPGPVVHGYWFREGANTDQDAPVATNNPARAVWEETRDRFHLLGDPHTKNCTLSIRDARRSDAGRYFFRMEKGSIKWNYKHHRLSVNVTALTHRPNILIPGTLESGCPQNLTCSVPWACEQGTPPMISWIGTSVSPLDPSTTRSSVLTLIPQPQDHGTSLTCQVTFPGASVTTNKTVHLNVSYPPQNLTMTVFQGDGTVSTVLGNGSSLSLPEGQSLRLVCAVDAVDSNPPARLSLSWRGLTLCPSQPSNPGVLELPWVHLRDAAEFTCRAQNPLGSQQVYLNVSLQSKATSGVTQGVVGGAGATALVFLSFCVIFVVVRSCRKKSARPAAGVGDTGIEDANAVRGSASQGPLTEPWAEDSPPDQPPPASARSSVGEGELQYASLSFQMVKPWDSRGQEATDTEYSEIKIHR
The subject of another assay is Trypanosoma cruzi. Description: Trypanosoma cruzi phosphomannomutase and mannose-1-phosphate guanylyltransferase assay. It is filed as functional. As to conditions: 10 µM.
Assay [5] has as its target T2, Arginase-2, mitochondrial (Homo sapiens) (UniProt P78540).
T2 sequence (whole entry): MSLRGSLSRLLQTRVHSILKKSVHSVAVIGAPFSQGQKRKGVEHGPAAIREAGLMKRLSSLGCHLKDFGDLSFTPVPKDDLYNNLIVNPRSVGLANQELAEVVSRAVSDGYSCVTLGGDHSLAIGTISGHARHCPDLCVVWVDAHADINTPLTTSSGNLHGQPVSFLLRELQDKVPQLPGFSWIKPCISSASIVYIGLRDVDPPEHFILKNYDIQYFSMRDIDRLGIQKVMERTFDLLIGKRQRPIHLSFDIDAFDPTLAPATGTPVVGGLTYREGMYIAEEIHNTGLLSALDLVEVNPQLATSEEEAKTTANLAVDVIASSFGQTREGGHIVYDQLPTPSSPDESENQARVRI
As to the kind of experiment: in vitro enzyme assay to detect the production of urea directly proportional to the activity of Arginase II. Note: in the data most compounds retested in dose-response had high values. In kind it is functional. As to conditions: 33.3 µM.

The target of assay [6] is T3, Proteasome subunit beta (Trypanosoma cruzi) (UniProt O96673).
T3 sequence (whole entry): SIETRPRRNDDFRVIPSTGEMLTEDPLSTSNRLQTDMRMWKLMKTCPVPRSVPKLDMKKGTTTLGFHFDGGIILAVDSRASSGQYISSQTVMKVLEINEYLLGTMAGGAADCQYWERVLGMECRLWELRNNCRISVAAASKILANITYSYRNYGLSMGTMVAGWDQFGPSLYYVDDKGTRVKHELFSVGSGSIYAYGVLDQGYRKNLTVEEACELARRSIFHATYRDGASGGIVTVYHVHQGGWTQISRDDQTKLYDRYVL
Description: Trypanosoma cruzi proteasome chymotrypsin-like activity (TcProtChymo) assay. Note: in the data most compounds retested in dose-response had high values. The note with it: 9.37 µM. It is filed as functional.

The species named for a further assay is Homo sapiens. Description: To identify inhibition of the IFN signalling (Jak-Stat) pathway via expression of an eGFP reporter gene under the control of an IFN-stimulated response element (ISRE) containing MxA promoter. It is filed as functional. The note with it: 30 µM.
Assay [7] deals with T4, Tyrosyl-tRNA synthetase, putative (Trypanosoma cruzi (strain CL Brener)) (UniProt Q4DSP6).
T4 sequence (whole entry): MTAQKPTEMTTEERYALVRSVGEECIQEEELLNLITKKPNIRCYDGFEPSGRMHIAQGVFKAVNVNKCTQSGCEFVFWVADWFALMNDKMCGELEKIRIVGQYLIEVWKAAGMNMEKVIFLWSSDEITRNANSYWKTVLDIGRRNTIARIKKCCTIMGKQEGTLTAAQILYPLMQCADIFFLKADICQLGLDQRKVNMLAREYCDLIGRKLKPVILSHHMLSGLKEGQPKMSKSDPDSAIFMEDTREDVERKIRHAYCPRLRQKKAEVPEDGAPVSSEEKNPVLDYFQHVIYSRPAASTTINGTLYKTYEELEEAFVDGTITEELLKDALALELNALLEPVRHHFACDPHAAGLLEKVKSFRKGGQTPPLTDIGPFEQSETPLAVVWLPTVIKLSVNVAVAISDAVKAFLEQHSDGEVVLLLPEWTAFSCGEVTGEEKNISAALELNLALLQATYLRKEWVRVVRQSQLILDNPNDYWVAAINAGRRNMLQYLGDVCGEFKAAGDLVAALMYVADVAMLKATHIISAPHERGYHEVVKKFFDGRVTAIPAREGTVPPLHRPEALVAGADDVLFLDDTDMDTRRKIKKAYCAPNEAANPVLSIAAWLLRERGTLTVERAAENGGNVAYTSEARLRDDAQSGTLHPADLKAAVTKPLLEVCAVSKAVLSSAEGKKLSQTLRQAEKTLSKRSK
Description: Trypanosoma cruzi tyrosyl tRNA synthetase (TcYRS) _High Tyrosine SOP. Note: in the data most compounds retested in dose-response had high values. In kind it is functional. As to conditions: 30 µM.

For assay [8], the target named is T4, Tyrosyl-tRNA synthetase, putative (Trypanosoma cruzi (strain CL Brener)). As to the kind of experiment: Trypanosoma cruzi tyrosyl tRNA synthetase (TcYRS) SOP. It is filed as functional. The note with it: 30 µM.
Assay [9] has as its target Chromo domain-containing protein 1 (Saccharomyces cerevisiae (strain ATCC 204508 / S288c) (Baker's yeast)) (UniProt P32657). Description: ScCHD-1 Enzyme Inhibition Assay. Note: in the data most compounds retested in dose-response had high values. The note with it: 30 µM. It is filed as functional.

Sequence of Chromo domain-containing protein 1 (Saccharomyces cerevisiae (strain ATCC 204508 / S288c) (Baker's yeast)) (P32657 whole entry, the tested form may be a part): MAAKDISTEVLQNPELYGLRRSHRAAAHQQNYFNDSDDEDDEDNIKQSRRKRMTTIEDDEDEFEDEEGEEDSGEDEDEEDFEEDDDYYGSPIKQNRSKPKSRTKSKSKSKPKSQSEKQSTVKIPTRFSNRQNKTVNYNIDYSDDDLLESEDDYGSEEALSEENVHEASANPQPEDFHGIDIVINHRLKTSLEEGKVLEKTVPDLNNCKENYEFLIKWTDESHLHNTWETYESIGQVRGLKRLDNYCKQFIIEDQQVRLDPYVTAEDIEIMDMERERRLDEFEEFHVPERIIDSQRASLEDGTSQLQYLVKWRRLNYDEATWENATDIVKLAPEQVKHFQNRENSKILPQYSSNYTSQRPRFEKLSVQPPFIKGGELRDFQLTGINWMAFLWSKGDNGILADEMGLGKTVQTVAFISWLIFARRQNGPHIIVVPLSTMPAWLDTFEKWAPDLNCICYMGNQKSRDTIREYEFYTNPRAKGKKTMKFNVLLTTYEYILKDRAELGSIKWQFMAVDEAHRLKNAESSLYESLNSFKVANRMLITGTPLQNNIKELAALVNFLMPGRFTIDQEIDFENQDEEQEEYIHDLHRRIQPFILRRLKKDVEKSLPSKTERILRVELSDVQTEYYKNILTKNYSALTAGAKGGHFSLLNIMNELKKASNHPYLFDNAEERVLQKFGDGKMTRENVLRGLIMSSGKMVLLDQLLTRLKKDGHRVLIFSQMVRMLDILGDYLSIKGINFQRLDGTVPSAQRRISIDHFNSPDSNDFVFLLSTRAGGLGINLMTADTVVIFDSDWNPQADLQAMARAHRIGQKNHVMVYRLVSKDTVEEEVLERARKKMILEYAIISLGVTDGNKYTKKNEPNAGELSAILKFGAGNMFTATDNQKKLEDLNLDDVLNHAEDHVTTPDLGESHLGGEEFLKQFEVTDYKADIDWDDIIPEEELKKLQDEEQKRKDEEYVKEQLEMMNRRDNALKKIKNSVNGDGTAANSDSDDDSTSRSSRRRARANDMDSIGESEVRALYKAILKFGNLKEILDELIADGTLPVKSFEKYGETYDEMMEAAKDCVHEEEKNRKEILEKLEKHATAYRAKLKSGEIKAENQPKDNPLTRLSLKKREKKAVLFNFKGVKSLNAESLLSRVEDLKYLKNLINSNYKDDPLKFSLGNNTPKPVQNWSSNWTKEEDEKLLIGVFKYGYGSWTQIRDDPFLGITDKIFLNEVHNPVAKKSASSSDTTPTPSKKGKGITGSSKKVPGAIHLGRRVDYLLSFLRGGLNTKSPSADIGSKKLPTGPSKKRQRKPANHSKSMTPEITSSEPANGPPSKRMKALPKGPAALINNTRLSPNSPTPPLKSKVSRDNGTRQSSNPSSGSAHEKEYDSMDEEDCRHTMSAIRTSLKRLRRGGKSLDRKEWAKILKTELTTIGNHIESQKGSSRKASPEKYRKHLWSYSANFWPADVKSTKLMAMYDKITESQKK
Sequence of Protein translocase subunit SecA (Escherichia coli (strain K12)) (P10408 whole entry): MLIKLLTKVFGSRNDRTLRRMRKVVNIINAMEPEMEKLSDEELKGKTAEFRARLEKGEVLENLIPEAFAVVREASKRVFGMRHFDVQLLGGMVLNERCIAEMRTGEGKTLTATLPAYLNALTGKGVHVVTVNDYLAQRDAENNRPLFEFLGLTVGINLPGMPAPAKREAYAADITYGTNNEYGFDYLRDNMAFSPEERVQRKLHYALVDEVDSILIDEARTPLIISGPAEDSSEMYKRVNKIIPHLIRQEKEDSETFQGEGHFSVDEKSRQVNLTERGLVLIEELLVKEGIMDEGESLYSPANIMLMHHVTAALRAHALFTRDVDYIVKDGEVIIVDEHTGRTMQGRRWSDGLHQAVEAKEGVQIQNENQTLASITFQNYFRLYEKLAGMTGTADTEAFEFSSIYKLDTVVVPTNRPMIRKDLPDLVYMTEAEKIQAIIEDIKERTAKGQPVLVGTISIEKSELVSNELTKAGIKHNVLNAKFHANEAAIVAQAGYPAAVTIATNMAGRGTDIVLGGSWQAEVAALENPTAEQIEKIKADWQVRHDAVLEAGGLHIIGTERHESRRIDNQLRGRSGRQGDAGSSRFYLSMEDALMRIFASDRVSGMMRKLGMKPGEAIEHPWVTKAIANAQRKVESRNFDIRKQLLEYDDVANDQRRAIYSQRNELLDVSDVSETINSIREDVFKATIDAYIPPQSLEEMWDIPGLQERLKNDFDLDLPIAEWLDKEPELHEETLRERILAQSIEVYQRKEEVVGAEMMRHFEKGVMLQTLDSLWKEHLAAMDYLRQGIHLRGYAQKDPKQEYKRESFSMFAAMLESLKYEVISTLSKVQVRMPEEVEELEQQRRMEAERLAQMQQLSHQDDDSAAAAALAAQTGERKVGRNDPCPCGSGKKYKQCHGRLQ

For `CCCN1CCC(NC(=O)NCCc2nc(CC)c(C)s2)CC1`, the Percent Effect was -5.41% in assay [1]; 5.41% in assay [2]; -6.84% in assay [3]; 24.7% in assay [4]; 4.1% in the assay with Trypanosoma cruzi; 33.3% in [5]. The Percent Effect in assay [6] was 8.54%; in the assay filed under Homo sapiens it was -11.4%; in [7], 9.9%; in assay [8] it was 13.4%; in assay [9], -9.25%.
For `COc1ccc(C(C(=O)O)N2CCCN(C3CCCCC3)CC2)cn1` (stereo not drawn), the Percent Effect is -1.53% in assay [1]; 13.5% in [2]; -8.59% in assay [3]; 8.33% in [4]; 6.55% with Trypanosoma cruzi; -6.2% in [5]. Besides, the Percent Effect in assay [6] was 15.5%; in the assay filed under Homo sapiens it was -5.05%; in assay [7], 2.15%; in assay [8] it was 21%; in assay [9], -12.3%.
For `CCC(=O)Nc1ccc2c(c1)CN(C(=O)c1ccco1)CC2`, the Percent Effect in assay [1] was -1.48%; in assay [2], 15.6%; in assay [3], 8.06%; in assay [4], -13%; in the assay on Trypanosoma cruzi, -1.48%; in assay [5], -1.94%. In addition, the Percent Effect was 9.4% in assay [6]; 33.1% in the assay listed under Homo sapiens; 3.17% in assay [7]; 14.1% in assay [8]; -8.67% in assay [9].
With `COc1ccc(COCC(O)CNC(=O)c2cnc(C)cn2)cc1` (stereo not drawn), the Percent Effect in assay [1] was -3.92%; in [2] it was -8.86%; in assay [3], 0.227%; in assay [4], 0.611%; in the assay on Trypanosoma cruzi it was 0.308%; in [5], -1.94%. The Percent Effect was 10.1% in assay [6]; 7.75% in the assay listed under Homo sapiens; 4.17% in assay [7]; 10.1% in assay [8]; -25.8% in assay [9].
As to `COCCn1ccnc1C1CCCN(C(=O)CSCC2CC2)C1` (stereo not drawn), the Percent Effect was -1.08% in assay [1]; 6.94% in [2]; -7.23% in [3]; -0.00565% in assay [4]; 4.37% in the assay with Trypanosoma cruzi; 0% in [5]. For the same compound, the Percent Effect in [6] is 19.1%; in the assay listed under Homo sapiens it was 1.07%; in [7] it was 3.16%; in [8], 7.69%; in assay [9], -0.19%.
In the case of `Cc1ccc(S(=O)(=O)N2C[C@@H]3C[C@@H](NC(=O)C(C)(C)C)[C@@H]3C2)cc1`, the Percent Effect in assay [1] is -5.99%; in assay [2] it was 14.9%; in assay [3], 5.25%; in assay [4], 4.69%; in the assay on Trypanosoma cruzi, 2.77%; in assay [5] it was -3.48%. Besides, the Percent Effect in assay [6] was 12.3%; in the assay listed under Homo sapiens, 2.6%; in assay [7] it was 3.23%; in assay [8] it was 9.09%; in assay [9], -22.4%.
Regarding `CC(C)c1ncc2c(n1)CN(Cc1nc(-c3ccoc3)no1)CC2`, the Percent Effect in assay [1] is -2.65%; in [2] it was 10.8%; in assay [3] it was -16.9%; in assay [4], 5.18%; with Trypanosoma cruzi, 0.0929%; in assay [5], -0.185%. The Percent Effect is 6.46% in assay [6]; 12.5% in the assay filed under Homo sapiens; 9.9% in assay [7]; 3.66% in [8]; 11.7% in assay [9].
For the compound `Cn1ccnc1CNC(=O)N1CCCC(Cc2nccn2C)C1` (stereo not drawn), the Percent Effect in [1] is -8.83%; in [2] it was -2.7%; in [3], 9.59%; in assay [4], -1.15%; in the assay with Trypanosoma cruzi, -3.71%; in assay [5], -0.833%. For the same compound, the Percent Effect was 2.28% in assay [6]; -4.83% in the assay listed under Homo sapiens; 10.9% in [7]; 1.22% in [8]; 1.72% in [9].
